By viability is commonly meant a read-out of living cells in per cent, often relative to untreated cells.

Results filed as inconclusive are left out. Calls of active or inactive are those of the source. Calls follow the shape of the dose curve; as a rule, active = well fitted cell-killing curve with a large enough effect; inconclusive = small, poorly fitted or top-dose-only effect; inactive = flat fitted curve, though single readings scatter.

Data on 40 molecules can be found in PubChem BioAssay (NCATS).
Potency is read from the fitted curve at half-maximal effect.

A short description of the assay: Quantitative highthroughput screen to assess conditional lethalithy of NOMO1 cells grown in RPMI1640 with dialyzed fetal bovine serum (RPMI+ds) (AID 1963877). Also: nearly all actives have a fitted effect of over 30% in size. The note with it: NOMO1 in RPMI+dialyzed FBS viability, ATP luminescence, 48 h; series mostly up to 45.8 µM; viability: at the top concentration. The source says:
Assay Provider: Jason Cantor Ph.D.
Department of Biochemistry
University of Wisconsin-Madison, Madison, WI, USA
Chemical screening studies have identified drug sensitivities across hundreds of cancer cell lines but most putative therapeutics fail to translate. Discovery and development of drug candidates in models that more accurately reflect nutrient levels in human blood is a major challenge. Here we performed high-throughput screens in conventional versus Human Plasma-Like Medium (HPLM) to identify compounds that were "missed" when screening using the artificial culture condition. Sets of conditional anticancer compounds spanned phases of clinical development and included non-oncology drugs were assessed. […] We also traced conditional phenotypes for several chemotherapeutics to availability of HPLM-specific metabolites and confirmed others for compounds whose reported targets are encoded by nonessential genes. Our findings establish generalizable strategies for exploiting conditional lethality in HPLM to reveal therapeutic candidates and mechanisms of action in cancer cells.
Described herein are the results of each viability screens against three cell lines: NOMO1 (an acute myeloid leukemia cell line); P12-Ichikawa (a T-cell acute lymphoblastic leukemia); and SEM (a B-cell ALL). Each assay was screened using 3 different cell culture media: homemade human plasma-Like medium with 10% dialyzed fetal bovine serum (HPLM+ds); RPMI1640 with 10% untreated FBS and 5mM glucose (RPMI+s); and RPMI1640 with 10% dialyzed fetal bovine serum and 5 mM glucose (RPMI+ds).
PROTOCOL TABLE (as described by Inglese J, Shamu CE and Guy RK. 2007)
SEQUENCE No. (e.g., 1, 2, 3, etc.); […] (e.g., Cells, Incubation, Reagent, etc.); VALUE and DESCRIPTION.
1; Cells; 5 uL; white, solid bottom 1536-well Greiner assay plate.
2; Compounds; 23 nL; Kalypsis pin tool (Wako USA) equipped with a 1536-well pin head to transfer to the assay plates.
3; Incubation; 48 hours; 37C incubation.
4; Reagent; 3 uL; CellTiter Glo (Promega).
5; Incubation; 5 min, room temperature
6; Detection; Luminescence, Viewlux PerkinElmer.
NOTES (numbers refer to Sequence numbers above)
1. Briefly, 5 ul of cell reagent was dispensed using a Multidrop Combi Dispenser. The NOMO1 and SEM cells were plated at 500 cells/well and the P12-Ichikawa line at 1000 cells/well.
2. After seeding the cells, 23 nL of MIPE 4.1 library compounds (in DMSO) were added to each plate using a Kalypsys 1536 Pintool dispenser. Bortezomib at final concentration of […] and DMSO were added to each plate as positive and negative controls respectively. For each screen, MIPE 4.1 compounds were added over an eleven-point concentration range […] in 3-fold dilutions.
3. Each plate was covered with a stainless steel gasketed lid to prevent evaporation and incubated for 48 hour at 37C, 95% relative humidity, and 5% CO2.
4-5. Three microliter CellTilter-GloTM luminescent substrate mix (Promega) reagent was added to the assay plate and incubated at room temperature for 5 min.
6. The luminescence signal was measured using a ViewLux (PerkinElmer) multiplate reader with a 2 second exposure time per plate. Data for each compound were normalized as percent viability such that measurements for DMSO and the empty well controls in each plate were defined as 100% and 0%, respectively.
As for `O=C(C1CC1)N1CC[C@@H](Cc2n[nH]c(=O)n2-c2ccc(-c3ccc4occc4c3)cc2)C1`, the “viability” value was 98.5% (inactive).

Take `C[C@H](NC(=O)c1sccc1OCc1ccc(Cl)cc1)c1ccccc1`: the “viability” value was 105% (inactive).

With `COc1cc(C)c(C=CC(C)=CC=CC(C)=CC(=O)O)c(C)c1C`, the “viability” value was 81.7% (inactive).

Turning to `CO[C@H]1C(=O)[C@]2(C)[C@@H](OC)C[C@H]3OC[C@@]3(OC(C)=O)[C@H]2[C@H](OC(=O)c2ccccc2)[C@]2(O)C[C@H](OC(=O)[C@H](O)[C@@H](NC(=O)OC(C)(C)C)c3ccccc3)C(C)=C1C2(C)C`, the Potency was 13.2 nM (active).

As to `O=C(O)COCCN1CCN(C(c2ccccc2)c2ccc(Cl)cc2)CC1` (stereo not given), the “viability” value was 105% (inactive).

In the case of `Cc1ccc(C(=O)c2cc(O)c(O)c([N+](=O)[O-])c2)cc1`, the “viability” value is 101% (inactive).

As for `CC(C)C[C@H](NC(=O)[C@H](CCc1ccccc1)NC(=O)CN1CCOCC1)C(=O)N[C@@H](Cc1ccccc1)C(=O)N[C@@H](CC(C)C)C(=O)[C@@]1(C)CO1`, the Potency is 37.2 nM (active).

With `Cc1cn([C@H]2C=C[C@@H](CO)O2)c(=O)[nH]c1=O`, the “viability” value is 103% [at 92.2 µM] (inactive).

As to `CC(=O)N(O)CCCCCNC(=O)CCC(=O)N(O)CCCCCNC(=O)CCC(=O)N(O)CCCCCN`, the Potency was 83.1 nM (active).

Regarding `Cc1cnc(NC(=O)C2=C(O)c3ccccc3S(=O)(=O)N2C)s1`, the “viability” value was 107% (inactive).

For `O=C(O)c1ccc(-c2c[nH]c3ncc(-c4ccccc4)cc23)cc1C1CCCC1`, the “viability” value was 95.3% (inactive).

Consider `Nc1cc(C(Cl)=C(Cl)Cl)c(S(N)(=O)=O)cc1S(N)(=O)=O`, for which the Potency was 7430 nM (active).

Consider `CN1C(=O)c2sccc2N(C)c2nc(Nc3ccc(S(N)(=O)=O)cc3)ncc21`, for which the Potency was 13200 nM (active).

For `Cc1[nH]c(C=C2C(=O)Nc3ccc(S(=O)(=O)Cc4c(Cl)cccc4Cl)cc32)c(C)c1C(=O)N1CCC[C@H]1CN1CCCC1`, the “viability” value was 81.1% (inactive).

Consider `CCOC(=O)N1CCN([N+]([O-])=NOc2cc(ON=[N+]([O-])N3CCN(C(=O)OCC)CC3)c([N+](=O)[O-])cc2[N+](=O)[O-])CC1`, for which the “viability” value is 99.1% (inactive).

Consider `CN(C)C/C=C/C(=O)Nc1ccc(C(=O)Nc2cccc(Nc3ncc(Cl)c(-c4c[nH]c5ccccc45)n3)c2)cc1`, for which the Potency was 263 nM (active).

As to `O=S(=O)(O)CCSSCCS(=O)(=O)O`, the “viability” value is 98.1% (inactive).

Consider `O=C1CSC(=O)N1C(CCc1ccncc1)COc1ccc(-c2cccc([N+](=O)[O-])c2)cc1` (stereo not given), for which the “viability” value is 89.3% (inactive).

For the molecule `COc1cc(C(C)C)c2c(c1)S(=O)(=O)N(COc1cc(=O)n3cccc(OCCN4CCCCC4)c3n1)C2=O`, the “viability” value is 85.2% (inactive).

In the case of `CCOC(=O)Nc1ccc(NCc2ccc(F)cc2)nc1N`, the “viability” value was 97.2% (inactive).

Take `CC(C)(C)C(=O)Oc1ccc2c(c1)nc(NC(=O)c1cccc([N+](=O)[O-])c1)n2CCCO`: the “viability” value was 102% (inactive).

On to `CC(C)C[C@H](NC(=O)CNC(=O)c1cc(Cl)ccc1Cl)B1OC(=O)CC(CC(=O)O)(C(=O)O)O1` (stereo not given in full), for which the Potency is 418 nM (active).

Regarding `NC(=O)NO`, the Potency is 4180 nM (active).

Consider `CCN(CC)CCOc1ccc(C(=C(Cl)c2ccccc2)c2ccccc2)cc1`, for which the “viability” value is 93.1% (inactive).

On to `N=C1SC(=Cc2ccc(-c3ccc4c(c3)C(=O)NC4=O)o2)C(=O)N1c1ccc(Br)cc1`, for which the “viability” value was 97.2% (inactive).

Consider `O=c1c(O)c(-c2cc(O)c(O)c(O)c2)oc2cc(O)cc(O)c12`, for which the “viability” value was 97.9% (inactive).

As to `O=C(Nc1cc(C(F)(F)F)cc(C(F)(F)F)c1)c1cc(Cl)ccc1O`, the Potency was 2960 nM (active).

In the case of `CC(=O)Oc1ccccc1C(=O)O`, the “viability” value was 103% (inactive).

Turning to `Cc1ccc2nc(NCCN)c3ncc(C)n3c2c1`, the Potency is 26400 nM (active).

Consider `CC1(C)OC2=C(C(=O)c3ccccc3C2=O)[C@H](NCc2ccccc2)[C@H]1O`, for which the Potency is 9350 nM (active).

Take `CNC(=O)c1cc(Oc2ccc(NC(=O)Nc3ccc(Cl)c(C(F)(F)F)c3)c(F)c2)ccn1`: the “viability” value was 84% (inactive).

On to `COc1cccc2nc(-c3cccs3)nc(NN3C(=O)C=C(C)C3=O)c12`, for which the Potency is 1320 nM (active).

As for `O=C1C[C@@H](c2ccc(O)cc2)Oc2cc(O)cc(O)c21`, the “viability” value is 92.7% (inactive).

Regarding `Cc1cc2cc3c(C)cc(=O)oc3c(C)c2o1`, the “viability” value was 100% (inactive).

For `NC(=O)c1cccc(-c2cccc(OC(=O)NC3CCCCC3)c2)c1`, the “viability” value was 95.4% (inactive).

As for `CC1COC2(CCN(c3nc(=O)c4cc(C(F)(F)F)cc([N+](=O)[O-])c4s3)CC2)O1` (stereo not given), the “viability” value is 97.3% (inactive).

As to `CCOC(=O)c1c(CSc2ccccc2)n(C)c2cc(Br)c(O)c(CN(C)C)c12`, the Potency is 16600 nM (active).

For `CC1(C)SCCN(S(=O)(=O)c2ccc(OCC#CCO)cc2)[C@@H]1C(=O)NO`, the “viability” value is 101% (inactive).

As for `CCS(=O)(=O)Nc1ccc2[nH]c(O)c(C(=Nc3ccc(CN4CCCCC4)cc3)c3ccccc3)c2c1`, the Potency is 833 nM (active).

Regarding `C=C1C(=O)[C@@]23C(CC[C@@H]1[C@H]2O)[C@@]12CO[C@]3(O)[C@@H](O)[C@@H]1C(C)(C)CC[C@@H]2O` (stereo not given in full), the Potency is 23500 nM (active).
